{"source": "a collection of fitness landscapes (doi:10.1038/s41467-024-54723-y)", "note": "In all, about 18,000 sequences were measured (“TetR repression strength (sort-seq, GFP reporter)”: median about 0.23, highest 2% from about 0.68 on). What follows is part of a selection rich in the highest values, with near analogues and random picks from the rest."}
{"biological_target": "TetR (class B, Tn10) (UniProt P04483)", "sequence (P04483 whole entry)": "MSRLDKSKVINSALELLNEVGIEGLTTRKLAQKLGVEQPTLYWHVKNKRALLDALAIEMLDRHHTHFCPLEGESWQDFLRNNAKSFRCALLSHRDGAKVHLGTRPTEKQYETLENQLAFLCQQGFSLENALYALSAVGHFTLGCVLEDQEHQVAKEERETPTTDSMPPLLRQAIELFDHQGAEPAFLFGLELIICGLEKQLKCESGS", "assay": "TetR repression strength (sort-seq, GFP reporter) (relative to tetO2 = 1); higher = stronger repression", "details": "E. coli", "in_short": "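Repression strength is the top bin index plus one minus the read-weighted mean bin, relative to the unaltered operator's value. A low-copy library in E. coli SIG10-MAX randomized eight operator positions between a constitutive promoter and sfGFP, with TetR expressed constitutively; cells grew 5 h at 37 °C in LB with 50 µg/mL chloramphenicol and 10^6 were FACS-sorted into 13 bins that were each Illumina-sequenced. Three independent transformations were averaged, keeping only members with ≥30 reads in all replicates and CV ≤0.5.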"}
{"sequence": "TCCCGCTCAGTGTTAGAGA", "TetR repression strength": 0.433}
{"sequence": "TCCCGCGGAGTGACGGAGA", "TetR repression strength": 0.38}
{"sequence": "TCCCGACAAGTAGCTGAGA", "TetR repression strength": 0.187}
{"sequence": "TCCCGGGGAGTGTTAGAGA", "TetR repression strength": 0.247}
{"sequence": "TCCCTATAAGTCCTCGAGA", "TetR repression strength": 0.529}
{"sequence": "TCCCTATTAGTGTGTGAGA", "TetR repression strength": 0.219}
{"sequence": "TCCCAGACAGTGCTCGAGA", "TetR repression strength": 0.855}
{"sequence": "TCCCGACTAGTCAGGGAGA", "TetR repression strength": 0.515}
{"sequence": "TCCCTATCAGTCACCGAGA", "TetR repression strength": 0.789}
{"sequence": "TCCCGAGGAGTAAGTGAGA", "TetR repression strength": 0.204}
{"sequence": "TCCCAGTCAGTTGAAGAGA", "TetR repression strength": 0.858}
{"sequence": "TCCCCAACAGTGTTGGAGA", "TetR repression strength": 0.292}
{"sequence": "TCCCTCTCAGTGACAGAGA", "TetR repression strength": 0.607}
{"sequence": "TCCCGTGCAGTAACAGAGA", "TetR repression strength": 0}
{"sequence": "TCCCGCCTAGTAGGCGAGA", "TetR repression strength": 0.391}
{"sequence": "TCCCCGGGAGTATCAGAGA", "TetR repression strength": 0.332}
{"sequence": "TCCCTGCCAGTGATAGAGA", "TetR repression strength": 0.646}
{"sequence": "TCCCTAGTAGTACGCGAGA", "TetR repression strength": 0.0159}
{"sequence": "TCCCCATCAGTTCCTGAGA", "TetR repression strength": 0.721}
{"sequence": "TCCCAACAAGTCGCAGAGA", "TetR repression strength": 0.281}
{"sequence": "TCCCTAAGAGTACCAGAGA", "TetR repression strength": 0.429}
{"sequence": "TCCCGAGAAGTGCCAGAGA", "TetR repression strength": 0.312}
{"sequence": "TCCCGTCTAGTCTTTGAGA", "TetR repression strength": 0.366}
{"sequence": "TCCCTTTCAGTCGAGGAGA", "TetR repression strength": 0.369}
{"sequence": "TCCCGCGTAGTTACCGAGA", "TetR repression strength": 0.161}
{"sequence": "TCCCCACGAGTGGATGAGA", "TetR repression strength": 0.382}
{"sequence": "TCCCTTGGAGTCGGCGAGA", "TetR repression strength": 0.0727}
{"sequence": "TCCCCGTGAGTACGTGAGA", "TetR repression strength": 0.226}
{"sequence": "TCCCGAGAAGTGAAAGAGA", "TetR repression strength": 0.0859}
{"sequence": "TCCCGAGAAGTCGCGGAGA", "TetR repression strength": 0.0355}
{"sequence": "TCCCGCGCAGTGACCGAGA", "TetR repression strength": 0.219}
{"sequence": "TCCCTACCAGTGATCGAGA", "TetR repression strength": 0.593}
{"sequence": "TCCCATTCAGTGATAGAGA", "TetR repression strength": 0.707}
{"sequence": "TCCCTCACAGTGGTAGAGA", "TetR repression strength": 0.157}
{"sequence": "TCCCACGAAGTAATAGAGA", "TetR repression strength": 0.379}
{"sequence": "TCCCTCTAAGTTATAGAGA", "TetR repression strength": 0.703}
{"sequence": "TCCCTATCAGTCCCGGAGA", "TetR repression strength": 0.4}
{"sequence": "TCCCTTTCAGTCATCGAGA", "TetR repression strength": 0.53}
{"sequence": "TCCCGTATAGTCTGGGAGA", "TetR repression strength": 0.198}
{"sequence": "TCCCTCTCAGTTGATGAGA", "TetR repression strength": 0.736}
{"sequence": "TCCCCACAAGTTCGGGAGA", "TetR repression strength": 0.0657}
{"sequence": "TCCCACTGAGTGATAGAGA", "TetR repression strength": 0.551}
{"sequence": "TCCCGTCAAGTACCCGAGA", "TetR repression strength": 0.325}
{"sequence": "TCCCGTCAAGTGGCCGAGA", "TetR repression strength": 0.152}
{"sequence": "TCCCGAGGAGTCGGCGAGA", "TetR repression strength": 0.0782}
{"sequence": "TCCCAATAAGTGATTGAGA", "TetR repression strength": 0.408}
{"sequence": "TCCCTTTTAGTGGTGGAGA", "TetR repression strength": 0.212}
{"sequence": "TCCCGGTCAGTCCTCGAGA", "TetR repression strength": 0.15}
{"sequence": "TCCCTATGAGTTCCCGAGA", "TetR repression strength": 0.289}
{"sequence": "TCCCAGCCAGTTATGGAGA", "TetR repression strength": 0.169}
{"sequence": "TCCCCGCGAGTGACAGAGA", "TetR repression strength": 0.569}
{"sequence": "TCCCTGTTAGTGGGGGAGA", "TetR repression strength": 0.737}
{"sequence": "TCCCTTGAAGTGGGTGAGA", "TetR repression strength": 0.165}
{"sequence": "TCCCTATCAGTCATTGAGA", "TetR repression strength": 0.708}
{"sequence": "TCCCTATCAGTAACAGAGA", "TetR repression strength": 0.539}
{"sequence": "TCCCAAGTAGTCACGGAGA", "TetR repression strength": 0.295}
{"sequence": "TCCCATTGAGTGCACGAGA", "TetR repression strength": 0.443}
{"sequence": "TCCCGGGGAGTCTGGGAGA", "TetR repression strength": 0.179}
{"sequence": "TCCCGTATAGTCGGGGAGA", "TetR repression strength": 0.216}
{"sequence": "TCCCCGAAAGTGACCGAGA", "TetR repression strength": 1.21}
{"sequence": "TCCCTGATAGTCTTGGAGA", "TetR repression strength": 0.231}
{"sequence": "TCCCCACAAGTGGATGAGA", "TetR repression strength": 1.22}
{"sequence": "TCCCTTTCAGTAGAGGAGA", "TetR repression strength": 1.01}
